Measured values reported in the supplement of paper PMC10338343.
± gives the standard deviation. The full ranking holds about 3,700 sequences; the median of “pre-steady-state target cleavage rate” is about 0.02, and the highest 2% start at about 0.23. The sample as a whole holds a higher share of the highest values than the screen did.

test system: MILI (PIWIL2) piRISC loaded with Kctd7 piRNA (26 nt); assay: pre-steady-state target cleavage rate (min^-1); MIWI and MILI are mouse PIWI proteins and EfPiwi is from a freshwater sponge; tags in brackets are library labels; higher = faster piRNA-guided slicing of the target; details: guide: Kctd7 piRNA 5'p-UGUUAAUCUCUCAGAGAAGGUGACAG; auxiliary factor: 500 nM mouse GTSF1
Method: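 Cleave-'n-Seq: a library of target RNAs (target site embedded in constant flanks, ACAGCATTCCGCGTTAGTGATATCCG... 5' flank; DNA-blocked outside the site) at 0.1 nM was incubated with 1 nM active mouse MILI or MIWI piRISC (synthetic 5'-monophosphorylated piRNA guide) with or without 500 nM mouse GTSF1 at 33 °C for 1 min to 16 h. Uncleaved targets were sequenced and normalised to non-target controls, and the pooled three trials were fitted to a burst-and-steady-state model to give the pre-steady-state cleavage rate (min^-1; k3 is constrained to at most 1e-4). Sequence is the target site only; target names encode pairing extent (gX:gY) and contiguous / 1-mismatch / 2-mismatch / bulge geometry. Fits with R² ≤ 0 are excluded.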

Sequence | pre-steady-state target cleavage rate
UAGUGUGUCACCUUCUGUGUGAGAUUAACA | 0.0302 ± 0.004
UAGUGUGUCACCUUCUCUGAAAGAUUAACA | 0.0569 ± 0.011
UAGUGACACACCUUCUCUGAGACAUUAACA | 0.0514 ± 0.0091
UAGUCUGUCACCUUCUCUGAGAGAUUCAACA | 0.324 ± 0.061
UAGUGAGUCACCUUGCUCUGAGAGAUUAACA | 0.351 ± 0.077
UAGUGACACACCUUCUCUGAGAAAUUAACA | 0.219 ± 0.035
UAGUGAGUCACCUUCUGAGAGAGAUUAACA | 0.074 ± 0.011
UAGUGACAGACCUACUCUGAGAGAUUUACA | 0.0238 ± 0.0093
UAGUGAGUCACCUUCUCUCUGAGAUUAACA | 0.0118 ± 0.0043
UAGUGACUCACCUUGUCUGAGACAUUAACA | 0.0647 ± 0.011
UAGUGAGUGACCUUGUCUGAGAGAUUAACA | 0.0726 ± 0.014
UAGUGAGUCACCUUCUCUGAGAAAUUAACA | 0.132 ± 0.027
UAGUGAGUCACCUUCUCUGAGAGAAUUACA | 0.105 ± 0.048
UAGUCUGUCACCAACUCUGAGAGAUUAAGA | 0.047 ± 0.0083
UAGUGUGUCUCCUUCUCUGAGACAUUAACA | 0.00482 ± 0.0038
UAGUGAGUCACCUUCUCUGAGAGAUUAACG [g2:g24:cont:t1G] | 0.284 ± 0.021
UAGUGUGUCACCUUCUCUGAGAGCAUUAACA | 0.17 ± 0.022
UAGUGAGUCACCUUCUCUGAGAGAUAAAGA | 0.00919 ± 0.0072
UAGUCUGUCACCUUCUCUGAGAAUUAACA | 0.0747 ± 0.031
UAGUGAGUACACCUUCUCUGAGAGAUUAACA | 0.237 ± 0.019
UAGUGACUCACCUUCUCGAGAGAUUAACA | 0.02 ± 0.0065
UAGUGACACAGGUUCUCUGAGAGAUUAACA | 0.0267 ± 0.0054
UAGUGAGUCACCUUCCCUGAGAGAUUAACA | 0.394 ± 0.074
UAGUGACUCACCUUCUCUGAGGGAUUAACA | 0.0864 ± 0.011

Sequence | pre-steady-state target cleavage rate
UAGUGACACAACCUUCUCUGAGAGAUUAACA | 0.155 ± 0.018
UAGUCUGUCACCUUCUCUGAGAGAUUUAACA | 0.245 ± 0.023
UAGUGAGUGACCUUCUCUGAGAGAUUAACA | 0.157 ± 0.0097
UAGUGAGUCACCUUCUCUGAGAGAGUAACA | 0.239 ± 0.063
UAGUGACAGUGCUUCUCUGAGAGAAUUAACA | 0.0127 ± 0.0041
UAGUCUGUCACCUUCUGCUGAGAGAUUAACA | 0.0816 ± 0.013
UAGUGUGUCACCUUCUCUGAGAGAGUUAACA | 0.259 ± 0.046
UAGUGUGUCACCUUUCUGAGAGAUUAACA | 0.0596 ± 0.013
UAGUGAGUCACCUUCUCUGAGAGAUUAACC [g2:g24:cont:t1C] | 0.192 ± 0.018
UAGUGAGUCACCUUCUCUGAGAGUAUAACA | 0.144 ± 0.057
UAGUCUGUCACCUUCAUCUGAGAGAUUAACA | 0.204 ± 0.052
UAGUGACUCACCUUCUCUGAGAGUUUUACA | 0.0214 ± 0.01
UAGUGAGUCACCUUCUCUGAGAGAUUAACU [g2:g24:cont:t1U] | 0.288 ± 0.038
UAGUCUGUCACCUUCUCUGAGAGUUAAACA | 0.328 ± 0.096
UAGUCUGUCACCUUCUCUGAGAGGAUUAACA | 0.174 ± 0.019
UAGUGGGUCACCUUCUCUGAGAGAUUAACA | 0.175 ± 0.01
UAGUCUGUCACCUUCUCUGAGAGAUUUUGA | 0.0133 ± 0.0061
UAGUGACAGUCAUUCUCUGAGAGAUUAACA | 0.00865 ± 0.0029
UAGUGACAGUCCUUCUCUGAGGAGAUUAACA | 0.00431 ± 0.0026
UAGUGACACACGAUCUCUGAGAGAUUAACA | 0.0352 ± 0.0045
UAGUGACAGACCUUCUCUGAGAGAUUCAACA | 0.177 ± 0.04
UAGUGUGUCACCAACUCUGAGAGAUUUUGA | 0.00551 ± 0.0041
UAGUCUGUCACCUUCAGAGAGAGAUUAACA | 0.0227 ± 0.0099
UAGUGUGUCACCUUCUCUGAGAGUAAAACA | 0.194 ± 0.057

Sequence | pre-steady-state target cleavage rate
UAGUGUGUCACCAUCUCUGAGAGAUUAUGA | 0.0243 ± 0.0082
UAGUGAGUCAGCUUCUCUGAGAGAUUAACA | 0.158 ± 0.013
UAGUGUGUCACCUUCUCUGAGAGAUUAAAA | 0.108 ± 0.022
UAGUGAGUCACCUGCUCUGAGAGAUUAACA | 0.169 ± 0.018
UAGUCUGUCACCUUCUCUGAGAGAUUUUCA | 0.12 ± 0.031
UAGUCAGUCACCAUCUCUGAGAGAUUAACA | 0.171 ± 0.0086
UAGUGUGUCACCUUCUCUGAGAGAUUACA | 0.122 ± 0.036
UAGUGACAGUGCUUCUCCGAGAGAUUAACA | 0.0082 ± 0.0034
UAGUGAGGUCACCUUCUCUGAGAGAUUAACA | 0.242 ± 0.016
UAGUGAGUCACCUACUCUGAGAGAUUUACA | 0.164 ± 0.053
UAGUGUGUCACCUGCUCUGAGAGAUUAACA | 0.157 ± 0.012
UAGUGUGUCACCGUCUCUGAGAGAUUAACA | 0.113 ± 0.012
UAGUGACAGACCUUCUCUGUGAGAUAAACA | 0.0102 ± 0.0046
UAGUGAGUCACCUUCUCUGAGAGAUUAAUA | 0.217 ± 0.03
UAGUGAGUCACCUUCUCUGAGAGCUUAACA | 0.155 ± 0.026
UAGUCUGUCACCUACUCUGAGAGAAUAACA | 0.0882 ± 0.017
UAGUGACUCACCUUCUCUGAGAGAGUUAACA | 0.118 ± 0.017
UAGUCUGUCCACCUUCUCUGAGAGAUUAACA | 0.15 ± 0.018
UAGUCUUGUCACCUUCUCUGAGAGAUUAACA | 0.341 ± 0.058
UAGUGACACACCUUCUCUCAGAGAUUAUGA | 0.00858 ± 0.0045
UAGUGUGUCACCUUCUCUGAGAGAUUCACA | 0.239 ± 0.049
UAGUGAGUCACCUUCUGCUGAGAGAUUAACA | 0.264 ± 0.058
UAGUGUGUCAGCUUCUCAGAGAGAUUAACA | 0.0938 ± 0.0081
